According to PubChem BioAssay (NCI):
Compounds without any hit were thinned out: in the full panel of roughly 79,000, 15% have a hit. Active and inactive are the calls of the source. Cut-off read from the data, not from the text of the source: active = growth inhibition above about 70%; inactive = the rest.

Key:
[1] = NCI Yeast Anticancer Drug Screen. Data for the rad14 strain (AID 159);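 note: 0% = growth of vehicle-treated control cultures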; settings: S. cerevisiae rad14 strain growth inhibition, stronger effect = higher value
Procedure, shortened: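 Inhibition of growth is reported for a repair-deficient yeast mutant following compound treatment, calculated relative to cultures that received vehicle.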

[2] = NCI Yeast Anticancer Drug Screen. Data for the sgs1 mgt1 strain (AID 161);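 note: 0% = growth of cultures given vehicle only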; settings: S. cerevisiae sgs1 mgt1 strain, stronger effect = higher value
Procedure, shortened: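 Test agents were incubated with a DNA-repair-mutant yeast strain. Growth was then read and compared against vehicle-treated controls.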

[3] = NCI Yeast Anticancer Drug Screen. Data for the CLN2oe strain (AID 163);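 note: 0% = growth of vehicle-only control cultures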; settings: S. cerevisiae CLN2oe strain, stronger effect = higher value
Procedure, shortened: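 Strain altered in cell-cycle control, incubated with compound; growth compared to solvent-treated controls.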

[4] = NCI Yeast Anticancer Drug Screen. Data for the cln2 rad14 strain (AID 165);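 note: 0% = growth equal to vehicle treated cultures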; settings: S. cerevisiae cln2 rad14 strain, stronger effect = higher value
Procedure, shortened: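 The screen exposed genetically defined yeast (cln2 rad14) to test compounds and scored growth inhibition relative to vehicle-treated controls.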

[5] = NCI Yeast Anticancer Drug Screen. Data for the bub3 strain (AID 167); settings: S. cerevisiae bub3 mutant strain, stronger effect = higher value
Procedure, shortened: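 Mutant yeast screening strain plus compound; vehicle-treated cultures serve as the 0% inhibition reference.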

[6] = NCI Yeast Anticancer Drug Screen. Data for the wt2 strain (AID 169); settings: S. cerevisiae wt2 strain growth inhibition, stronger effect = higher value
Procedure, shortened: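 Steps: yeast strain treated with compound; growth recorded; inhibition calculated relative to cultures given vehicle alone.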

[7] = NCI Yeast Anticancer Drug Screen. Data for the mlh1 strain (AID 171);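 note: 0% = growth of vehicle-treated control cultures of the same strain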; settings: S. cerevisiae mlh1 strain growth inhibition, stronger effect = higher value
Procedure, shortened: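 Yeast screen: mutant strain plus compound, growth scored against vehicle control wells.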

[8] = NCI Yeast Anticancer Drug Screen. Data for the sgs1 strain (AID 173);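 note: 0% = growth of vehicle-only control cultures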; settings: S. cerevisiae sgs1 mutant, stronger effect = higher value
Procedure, shortened: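 Inhibition of yeast growth served as the measure. The mutant strain was treated with each compound, and growth was normalised to cultures receiving vehicle alone.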

[9] = NCI Yeast Anticancer Drug Screen. Data for the mlh1 rad18 strain (AID 175); settings: S. cerevisiae mlh1 rad18 strain growth inhibition, stronger effect = higher value
Procedure, shortened: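 Compound-treated yeast growth, normalised to vehicle controls. Strain bears defined DNA repair mutations.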

[10] = NCI Yeast Anticancer Drug Screen. Data for the rad18 strain (AID 177); settings: S. cerevisiae rad18 mutant growth inhibition, stronger effect = higher value
Procedure, shortened: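 Inhibition values reflect reduced yeast growth compared with vehicle-treated controls, using a strain engineered with a DNA damage repair defect.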

[11] = NCI Yeast Anticancer Drug Screen. Data for the wt1 strain (AID 149);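 note: 0% = growth of vehicle-treated wt1 cultures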; settings: S. cerevisiae wt1 strain (SPY 50644) growth inhibition, stronger effect = higher value
Procedure, shortened: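 Each compound is tested on wt1 yeast and the loss of growth versus vehicle gives the inhibition value.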

[12] = NCI Yeast Anticancer Drug Screen. Data for the rad50EPP+ strain (AID 151);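 note: 0% = growth of vehicle-treated control cultures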; settings: S. cerevisiae rad50 mutant strain, stronger effect = higher value
Procedure, shortened: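 Strain rad50EPP+; compound exposure; % growth inhibition vs vehicle.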

[13] = NCI Yeast Anticancer Drug Screen. Data for the mgt1 strain (AID 153); settings: S. cerevisiae mgt1 mutant growth inhibition, stronger effect = higher value
Procedure, shortened: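 Read-out: yeast growth inhibition vs vehicle control. Strain mgt1, drawn from a panel altered in DNA damage repair or cell cycle control.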

[14] = NCI Yeast Anticancer Drug Screen. Data for the rad50 strain (AID 155);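 note: 0% = growth of vehicle-only cultures of the same strain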; settings: S. cerevisiae rad50 strain growth inhibition, stronger effect = higher value
Procedure, shortened: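 Vehicle-treated cultures provide the reference for the growth inhibition reported for compound-exposed, repair-deficient yeast.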

[15] = NCI Yeast Anticancer Drug Screen. Data for the mec2-1 strain (AID 157); settings: S. cerevisiae mec2-1 strain, stronger effect = higher value
Procedure, shortened: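 Cells of the genetically defined mec2-1 yeast strain are incubated with test compound. Inhibition of growth is calculated against vehicle-treated controls.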

[16] = at 5.0 µM (retest, dose inferred, filed as 0.5)
[17] = at 50.0 µM (retest, dose inferred, filed as 5.0)

Measured: growth inhibition

O=[n+]1c2ccc(Cl)cc2n([O-])c2ccc(Cl)cc21
active: [9]; [17] 84%
inactive: [1]; at 100.0 µM 10% | [2]; [16] -4% | [2]; [17] 20% | [2]; at 50.0 µM 13.3% | [3]; at 1.2 µM -1% | [3]; at 3.7 µM 0% | [3]; at 11.0 µM 0% | [3]; at 33.0 µM -1% | [3]; at 100.0 µM -1% | [4]; [16] -10% | [4]; [17] -13% | [4]; at 50.0 µM -74.2% | [5]; at 1.2 µM -1% | [5]; at 3.7 µM 0% | [5]; [16] 11% | [5]; at 11.0 µM 2% | [5]; at 33.0 µM 9% | [5]; [17] 22% | [5]; at 50.0 µM -7.55% | [5]; at 100.0 µM 14% | [6]; at 1.2 µM -5% | [6]; at 3.7 µM -8% | [6]; at 11.0 µM 0% | [6]; at 33.0 µM -5% | [6]; at 100.0 µM 10% | [7]; at 1.2 µM -1% | [7]; at 3.7 µM 1% | [7]; at 11.0 µM 0% | [7]; at 33.0 µM 0% | [7]; at 100.0 µM 5% | [8]; at 1.2 µM -6% | [8]; at 3.7 µM -27% | [8]; at 11.0 µM 4% | [8]; at 33.0 µM 21% | [8]; at 100.0 µM 23% | [9]; [16] 11% | [9]; at 50.0 µM 11.7% | [10]; at 1.2 µM 4% | [10]; at 3.7 µM 12% | [10]; at 11.0 µM 25% | [10]; at 33.0 µM 37% | [10]; at 100.0 µM 63%

CCN(CC)C(C)(C)C(=O)/C=C/c1ccccc1
inactive: [11]; at 1.2 µM 0% | [11]; at 3.7 µM 5% | [11]; at 11.0 µM 2% | [11]; at 33.0 µM 2% | [11]; at 100.0 µM 4% | [12]; at 1.2 µM 2% | [12]; at 3.7 µM 6% | [12]; at 11.0 µM 8% | [12]; at 33.0 µM 6% | [12]; at 100.0 µM 5% | [13]; at 1.2 µM -3% | [13]; at 3.7 µM -3% | [13]; at 11.0 µM -3% | [13]; at 33.0 µM -1% | [13]; at 100.0 µM 2% | [14]; at 1.2 µM 0% | [14]; at 3.7 µM 2% | [14]; [16] 19% | [14]; at 11.0 µM 0% | [14]; at 33.0 µM 1% | [14]; at 50.0 µM 17.2% | [14]; at 100.0 µM 3% | [15]; at 1.2 µM 1% | [15]; at 3.7 µM 6% | [15]; [16] -15% | [15]; at 11.0 µM 5% | [15]; at 33.0 µM 9% | [15]; [17] 47% | [15]; at 50.0 µM 13.7% | [15]; at 100.0 µM 4% | [1]; at 1.2 µM -3% | [1]; at 3.7 µM -3% | [1]; at 11.0 µM 1% | [1]; at 33.0 µM 5% | [1]; at 100.0 µM 14% | [2]; [16] 42% | [2]; at 50.0 µM 17.6% | [3]; at 1.2 µM -4% | [3]; at 3.7 µM -12% | [3]; at 11.0 µM -4% | [3]; at 33.0 µM 1% | [3]; at 100.0 µM 2% | [4]; [16] -9% | [4]; [17] 46% | [4]; at 50.0 µM 7.15% | [5]; at 1.2 µM -1% | [5]; at 3.7 µM -3% | [5]; [16] 9% | [5]; at 11.0 µM 0% | [5]; at 33.0 µM -1% | [5]; at 50.0 µM 17.8% | [5]; at 100.0 µM -5% | [6]; at 1.2 µM 0% | [6]; at 3.7 µM -1% | [6]; at 11.0 µM -1% | [6]; at 33.0 µM 3% | [6]; at 100.0 µM 6% | [7]; at 1.2 µM 2% | [7]; at 3.7 µM 2% | [7]; at 11.0 µM 3% | [7]; at 33.0 µM 3% | [7]; at 100.0 µM 5% | [8]; at 1.2 µM 2% | [8]; at 3.7 µM 1% | [8]; at 11.0 µM 4% | [8]; at 33.0 µM 6% | [8]; at 100.0 µM 7% | [9]; [16] 57% | [9]; at 50.0 µM 20.4% | [10]; at 1.2 µM 1% | [10]; at 3.7 µM -1% | [10]; at 11.0 µM -1% | [10]; at 33.0 µM 3% | [10]; at 100.0 µM 6%
active: [14]; [17] 80% | [2]; [17] 92% | [5]; [17] 77% | [9]; [17] 95%
